# Shown is part of a subset that was picked to be rich in hits.
# Giardia kill = Small Molecules that selectively kill Giardia lamblia: qHTS. Giardia lamblia trophozoite viability. activity change, % at 7.66 µM, hits read low. 340,000 compounds, 0.15% hits; in the data active = activity change below about -80%; inconclusive = between about -30% and that limit;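 also: parasites exposed to compound for two days anaerobically before the ATP read; % is scaled to controls: 0 for no effect and ±100 for the full control effect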
#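 Compounds were tested on trophozoites seeded at 100 cells/well and held 48 hrs at 37 deg C anaerobically. An ATP-based luminescent kit measured the remaining live cells.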
# RORg inh = qHTS for inhibitors of ROR gamma transcriptional activity. Potency, µM (doses to about 53.6 µM), inactives show at the highest dose activity change, negative = inhibition, actives largely listed as inhibitors. 310,000 compounds, 5.4% hits. Drosophila S2 Gal4-RORgamma UAS-luciferase reporter, 20 h; also: potency is read from the fitted curve at half-maximal effect; % is scaled to controls: 0 for no effect and ±100 for the full control effect; nearly all actives have a fitted effect of over 60% in size
#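 In this cell-based reporter format, copper sulfate (700 uM final) drives Gal4–ROR gamma fusion expression from a metallothionein promoter in Drosophila Schneider cells; compounds preincubated 1 hr, reporter read after 20 hr at ambient temperature.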
# ERG Ets-DNA blk = qHTS for Small Molecule Inhibitors of the ERG Ets/DNA interaction; Transcriptional regulator ERG (Homo sapiens), P11308; fluorescence polarization, His-ERG Ets domain / labelled DNA; Potency, µM (doses to about 76.9 µM), inactives show top-dose FP activity, negative = inhibition, usual class: inhibitors; 370,000 compounds, 0.028% hits; AID 624246, 2012; active = well fitted inhibition curve with a large enough effect in the polarisation, with a control signal flat; inconclusive = small, poorly fitted or top-dose-only effect, or effect the other way, or a change in a side signal; inactive = no such curve, though single readings can be large or run the other way; the % refers to the polarisation;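 also: polarization taken with two DNA probes labelled with fluorescein and Texas red; potency is read from the fitted curve at half-maximal effect; % of control where 0% means no effect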
# Target sequence (P11308 whole entry, looked up, the tested form may be a part): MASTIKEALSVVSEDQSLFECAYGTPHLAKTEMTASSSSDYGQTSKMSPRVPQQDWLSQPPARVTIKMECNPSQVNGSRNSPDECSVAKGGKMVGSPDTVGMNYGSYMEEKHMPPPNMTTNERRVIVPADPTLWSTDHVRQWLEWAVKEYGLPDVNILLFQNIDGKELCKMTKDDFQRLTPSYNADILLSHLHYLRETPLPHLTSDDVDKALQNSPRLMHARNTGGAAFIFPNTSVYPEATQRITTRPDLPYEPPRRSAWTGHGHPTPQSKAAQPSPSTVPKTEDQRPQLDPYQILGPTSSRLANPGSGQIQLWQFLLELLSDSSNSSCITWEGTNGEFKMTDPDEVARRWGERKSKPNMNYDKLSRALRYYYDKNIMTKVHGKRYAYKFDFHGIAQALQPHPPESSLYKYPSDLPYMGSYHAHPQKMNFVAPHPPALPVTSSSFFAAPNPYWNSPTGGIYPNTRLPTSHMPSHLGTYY
#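 His-tagged ERG Ets domain (1 uM in the protein solution; 300mM KCl, 50mM Tris-HCl, 1mM EDTA, 1mM DTT, pH 7.5) received compound, then a probe mix of 5 nM fluorescein-DNA and 100nM Texas-615-DNA. Fluorescence polarization was read for both dyes.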
# a7 integrin act = qHTS for Activators of Integrin-Mediated Alleviation for Muscular Dystrophy; alpha7betagal myoblasts, beta-gal FDG fluorescence, 48 h; Potency, µM (highest dose often 38.3 µM), for the others: top-dose activation, hits mostly activators; 350,000 compounds, 0.064% hits;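 also: potency is read from the fitted curve at half-maximal effect; 100% = response of the positive control SU9516; nearly all actives have a fitted effect of over 60% in size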
#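 alpha7betagal+/- myoblasts (passage 13, 250/well) treated 48 h at 37C with compounds at 1:260 dilution of DMSO stock. Lysed, then beta-galactosidase activity read as FDG fluorescence (ex 480/em 540) after 30 min, with pre-read for autofluorescence.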
# VP16 counter = VP16 counterscreen qHTS for inhibitors of ROR gamma transcriptional activity; Drosophila S2 Gal4-VP16 UAS-luciferase, luminescence, 20 h; Potency, µM (doses to about 53.6 µM), without a hit: at the top dose activity, negative = inhibition, usual class: inhibitors; 310,000 compounds, 3.5% hits;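 also: Gal4-VP16 expression switched on by copper sulfate through the metallothionein promoter; potency is read from the fitted curve at half-maximal effect; % is scaled to controls: 0 for no effect and ±100 for the full control effect; nearly all actives have a fitted effect of over 50% in size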
# * = called active by the depositor; ? = inconclusive; · = no result given; [ ] = another dose, or the depositor's remark. Unless noted, calls follow the shape of the dose curve; as a rule, active = well fitted curve in the direction sought with a large enough effect; inconclusive = small, poorly fitted or top-dose-only effect, or another doubt; inactive = no such curve, though single readings can be large; an effect the other way counts as inactive or inconclusive.
SMILES,Giardia kill,RORg inh,ERG Ets-DNA blk,a7 integrin act,VP16 counter
COc1ccc(Nc2ncnc3onc(-c4ccc(Cl)cc4)c23)cc1Cl,·,·,-2%,·,·
CCn1c2ccccc2c2nnc(N3CCN(c4ccc(F)cc4)CC3)nc21,·,·,-4%,·,·
Cc1cc(C)c2c(=O)n(CC(=O)Nc3ccc(Cl)cc3)sc2n1,11,?,-3%,-56%,13µM*
Cc1cc(C(=O)Nc2ccccn2)cs1,-1,11µM*,-6%,?,?
O=S(=O)(c1ccc(Cl)cc1)c1nc(-c2cccs2)oc1N1CCCCC1,·,·,3%,·,·
CN(C)S(=O)(=O)c1ccc(Nc2nc(C3CC3)nc3c2nnn3Cc2ccccc2Cl)cc1,7,-33%,-3%,0%,4µM*
Cc1ccc(/C=C/C(=O)c2c(C)nc3ccccn23)cc1,-10,14µM*,5%,-57%,?
CC(C)c1ccc(-c2cc(C(=O)NN3CCN(C)CC3)c3ccccc3n2)cc1,-30,11µM*,6%,-37%,14µM*
S=C(NCC1CCCO1)NC1CCCC1 (centres undefined),7,13µM*,-5%,3%,-22%
CCNc1ncc2nc(-c3cc(F)cc(F)c3)c(=O)n(Cc3cccs3)c2n1,·,-3%,·,·,-2%
CCOC(=O)c1cc2c(=O)n3ccccc3nc2n(CCOC)c1=NC(=O)c1c(-c2ccccc2Cl)noc1C,·,·,1%,·,·
O=C(Oc1ccc(Br)cc1C(=S)N1CCCCC1)c1cc([N+](=O)[O-])cc([N+](=O)[O-])c1,-2,18µM*,-10%,-4%,-1%
FC(F)(F)c1ccccc1NC(=S)Nc1ccccc1,-7,?,-3%,3%,-2%
Cc1oc(-c2ccccc2Cl)nc1CS(=O)CC(=O)N1CCN(c2cccc(C(F)(F)F)c2)CC1 (centres undefined),·,·,3%,·,·
CCC(C)Nc1c2c(nc3c(-c4ccccc4)c(C)nn13)CCC2 (centres undefined),-12,10µM*,4%,-11%,-12%
COc1cccc(NC(=O)CN(C)C(=O)C23CC4CC(CC(Cl)(C4)C2)C3)c1,-17,·,0%,5%,·
O=C(COc1ccc(Cl)cc1)N/N=C/c1cccc2cccnc12,18,13µM*,-5%,-25%,10µM*
Cc1ccc(CNC(=O)c2sc3nc4n(c(=O)c3c2C)CCCC4)cc1,·,·,2%,·,·
O=C(COc1ccc(Br)cc1)Nc1ccccc1C(=O)NC1CC1,4,·,0%,-35%,·
CC(C)(C)c1ccc2c(c1)C(=O)c1ccccc1C2=O,-1,43%,0%,-26%,-21%
C/C(=N\Nc1nc2ccccc2[nH]1)c1ccc(N2CCOCC2)cc1,?,3.2µM*,-5%,-10%,?
Cc1nc(Nc2ccc(Cl)c(Cl)c2)sc1C(/C=C/c1ccc2c(c1)OCO2)=NNc1ccc([N+](=O)[O-])cc1[N+](=O)[O-],-4,·,·,15%,·
COc1ccc(OC)c(CNc2ncnc3c2nc2n3CCCC2)c1,·,·,2%,·,·
O=C(Oc1ccc(Br)cc1C(=S)N1CCCC1)c1ccccc1F,3,-1%,·,-19%,-4%
CCCCOc1ccc(CSC(CC(=O)O)C(=O)O)cc1 (centres undefined),-23,2.2µM*,-10%,2%,-16%
Cc1onc(-c2ccc(Br)cc2)c1C(=O)Nc1ccc(Br)cc1F,·,·,6%,·,·
COc1ccc([C@H]2CN(c3ccc(OC)cc3)C(=O)[C@@H]2CC(=O)Nc2ccc(Br)cc2)cc1,·,·,·,-9%,·
CCn1ccc(C(=O)NC2=NCCS2)n1,-15,-36%,·,-9%,-1%
S=c1[nH]nc(COc2ccccc2)n1Cc1ccccc1,0,1.6µM*,·,14%,6.3µM*
Cn1nc([N+](=O)[O-])nc1S(C)(=O)=O,-12,5µM*,-8%,-74%,?
